The source of these data is PubChem BioAssay (NCATS).

Assay [1] in a line: qHTS for Inhibitors of the Functional Ribonucleoprotein Complex (vRNP) of Lassa (LASV) Arenavirus: LASV Primary Screen - GLuc reporter signal (AID 1347082; calls by dose curve; tested in HEK293 reporter line; also: nearly all actives have a fitted effect of over 60% in size; also: potency is read from the fitted curve at half-maximal effect). For orientation: qHTS replaces the single test concentration by a dilution series.
Assay [2] can be described thus: qHTS for Inhibitors of the Functional Ribonucleoprotein Complex (vRNP) of Lassa (LASV) Arenavirus: Viability assay - alamar blue signal for LASV Primary Screen (AID 1347083; calls by dose curve; tested in HEK293 reporter line; also: nearly all actives have a fitted effect of over 80% in size; also: potency is read from the fitted curve at half-maximal effect).
Assay [3] in a line: qHTS for Inhibitors of the Functional Ribonucleoprotein Complex (vRNP) of Lymphocytic Choriomeningitis Arenaviruses (LCMV): Viability assay - alamar blue signal for LCMV Primary Screen (AID 1347085; calls by dose curve; tested in HEK293 reporter line; also: nearly all actives have a fitted effect of over 80% in size; also: potency is read from the fitted curve at half-maximal effect).
For assay [4], the target named is Nucleoprotein (Lymphocytic choriomeningitis virus (strain Armstrong)) (UniProt P09992). The experiment in a line: qHTS for Inhibitors of the Functional Ribonucleoprotein Complex (vRNP) of Lymphocytic Choriomeningitis Arenaviruses (LCMV): LCMV Primary Screen - GLuc reporter signal (AID 1347086; calls by dose curve; also: nearly all actives have a fitted effect of over 70% in size; also: potency is read from the fitted curve at half-maximal effect).
Assay [5] in a line: qHTS of pediatric cancer cell lines to identify multiple opportunities for drug repurposing: Primary screen for TC32 cells (AID 1347089). Also: nearly all actives have a fitted effect of over 60% in size. Also: potency is read from the fitted curve at half-maximal effect. The gist of the method: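 TC32 cells, 500-1,000/well in growth medium, compound-treated 48 h at 37 °C; viability from CellTiter-Glo luminescence. Primary screen: MIPE 11-point (0.78 nM–46 µM final), NPC 8-point (0.59 nM–46 µM final); confirmatory at 11-point dilutions.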

Assay [6] is described as follows: qHTS of pediatric cancer cell lines to identify multiple opportunities for drug repurposing: Primary screen for DAOY cells (AID 1347090). Also: nearly all actives have a fitted effect of over 55% in size. Also: potency is read from the fitted curve at half-maximal effect. The gist of the method:
(§1)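 Viability measured as metabolically active cells via CellTiter-Glo luminescence following 48 hours of compound exposure, 11-point dilutions in confirmatory testing. 500-1,000 cells/well plated 5 hours before dosing; controls were DMSO and 2.3 µM bortezomib.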

A short description of assay [7]: qHTS of pediatric cancer cell lines to identify multiple opportunities for drug repurposing: Primary screen for SJ-GBM2 cells (AID 1347091). Also: potency is read from the fitted curve at half-maximal effect. The gist of the method:
as §1

Assay [8] in a line: qHTS of pediatric cancer cell lines to identify multiple opportunities for drug repurposing: Primary screen for BT-37 cells (AID 1347094). Also: potency is read from the fitted curve at half-maximal effect. The gist of the method: (§2)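 Plated cells (500-1,000 per well, growth media) were allowed to settle for 5 hours, treated with compound dilutions for 48 hours, then lysed with CellTiter-Glo for 15 min at room temperature before luminescence reading.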

Assay [9] can be described thus: qHTS of pediatric cancer cell lines to identify multiple opportunities for drug repurposing: Primary screen for NB-EBc1 cells (AID 1347095). Also: potency is read from the fitted curve at half-maximal effect. A digest of the protocol:
as §2

The nature of assay [10]: qHTS of pediatric cancer cell lines to identify multiple opportunities for drug repurposing: Primary screen for SK-N-SH cells (AID 1347098). Also: nearly all actives have a fitted effect of over 65% in size. Also: potency is read from the fitted curve at half-maximal effect. A digest of the protocol:
(§3)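 Cells (500-1,000/well) rested 5 h, then received compounds for 48 h; metabolically active cells were measured by CellTiter-Glo luminescence. Final concentrations spanned up to 46 µM (MIPE, 11-point) or 0.59 nM-46 µM (NPC, 8-point) in primary screens, 11-point in follow-ups.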

A short description of assay [11]: qHTS of pediatric cancer cell lines to identify multiple opportunities for drug repurposing: Primary screen for NB1643 cells (AID 1347099). Also: nearly all actives have a fitted effect of over 50% in size. Also: potency is read from the fitted curve at half-maximal effect. A digest of the protocol: as §2
Assay [12] is described as follows: qHTS of pediatric cancer cell lines to identify multiple opportunities for drug repurposing: Primary screen for LAN-5 cells (AID 1347100). A digest of the protocol: (§4)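 Viability after 48 h compound treatment at 37C, 500-1,000 cells/well, read as ATP luminescence with CellTiter-Glo. Primary screens used 11-point (MIPE, 0.78 nM-46 µM) or 8-point (NPC, 0.59 nM-46 µM) final concentrations; follow-up screens used 11-point dilutions.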

Assay [13] can be described thus: qHTS of pediatric cancer cell lines to identify multiple opportunities for drug repurposing: Primary screen for BT-12 cells (AID 1347101). Also: nearly all actives have a fitted effect of over 25% in size. Also: potency is read from the fitted curve at half-maximal effect. A digest of the protocol:
as §3

The nature of assay [14]: qHTS of pediatric cancer cell lines to identify multiple opportunities for drug repurposing: Primary screen for Rh18 cells (AID 1347102). Also: nearly all actives have a fitted effect of over 65% in size. The gist of the method: as §4
A short description of assay [15]: qHTS of pediatric cancer cell lines to identify multiple opportunities for drug repurposing: Primary screen for A673 cells (AID 1347092). Also: nearly all actives have a fitted effect of over 45% in size. Also: potency is read from the fitted curve at half-maximal effect. A digest of the protocol: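 A673 cells (500-1,000 cells/well) were treated 48 hours at 37 degrees C with compounds at 11-point (0.78 nM to 46 µM) or 8-point (0.59 nM to 46 µM) dilutions. Viability read by CellTiter-Glo luminescence; concentration-response curves fitted.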

Assay [16] is described as follows: qHTS of pediatric cancer cell lines to identify multiple opportunities for drug repurposing: Primary screen for U-2 OS cells (AID 1347096). Also: nearly all actives have a fitted effect of over 50% in size. The gist of the method:
as §4

A short description of assay [17]: qHTS of pediatric cancer cell lines to identify multiple opportunities for drug repurposing: Primary screen for SK-N-MC cells (AID 1347093). Also: potency is read from the fitted curve at half-maximal effect. A digest of the protocol: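 Metabolically active cells were quantified by ATP-dependent luminescence (CellTiter-Glo, 15 min at room temperature) following 48 h treatment. Cells had been plated at 500-1,000 per well and settled for 5 h beforehand.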

Assay [18] in a line: qHTS of pediatric cancer cell lines to identify multiple opportunities for drug repurposing: Primary screen for Saos-2 cells (AID 1347097). Also: nearly all actives have a fitted effect of over 40% in size. Also: potency is read from the fitted curve at half-maximal effect. The gist of the method: as §2

Values joined by “and” are separate entries in the source; they are usually repeats but may differ in a detail not shown here. Equal values may be shown once. Inconclusive results are not listed. Active and inactive are the calls of the source. Unless noted, calls follow the shape of the dose curve; as a rule, active = well fitted curve in the direction sought with a large enough effect; inconclusive = small, poorly fitted or top-dose-only effect, or another doubt; inactive = no such curve, though single readings can be large; an effect the other way counts as inactive or inconclusive.

Nucleoprotein (Lymphocytic choriomeningitis virus (strain Armstrong)), sequence (P09992 whole entry, looked up): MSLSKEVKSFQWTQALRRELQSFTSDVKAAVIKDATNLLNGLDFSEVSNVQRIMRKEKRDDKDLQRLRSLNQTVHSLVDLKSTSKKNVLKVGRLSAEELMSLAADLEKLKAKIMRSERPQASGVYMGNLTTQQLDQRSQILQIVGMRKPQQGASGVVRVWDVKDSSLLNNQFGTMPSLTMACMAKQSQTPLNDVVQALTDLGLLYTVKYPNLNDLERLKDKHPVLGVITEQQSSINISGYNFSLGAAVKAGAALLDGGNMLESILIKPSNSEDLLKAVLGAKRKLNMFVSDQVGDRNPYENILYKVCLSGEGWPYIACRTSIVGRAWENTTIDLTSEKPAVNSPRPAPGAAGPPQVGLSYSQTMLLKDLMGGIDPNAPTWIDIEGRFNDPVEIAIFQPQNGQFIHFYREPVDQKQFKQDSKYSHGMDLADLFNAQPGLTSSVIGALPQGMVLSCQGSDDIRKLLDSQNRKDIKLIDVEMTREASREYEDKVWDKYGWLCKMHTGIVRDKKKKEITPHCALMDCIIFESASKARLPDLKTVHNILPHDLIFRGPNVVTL

On to `CC(Cc1ccccc1)NCc1ccccc1Cl` (centres undefined), for which the Potency result in assay [1], in assay [2], in [3], in [4], in [5] and in assay [6] was “inactive” throughout. The Potency entry in assay [7], in [8], in [9], in [10], in [11] and in assay [12] was “inactive” each time. Also, the Potency result in assay [13] and in assay [14] was “inactive” each time.

In the case of `CNC(C)Cc1ccccc1OC` (centres undefined), the Potency entry in assay [1], in [2], in assay [3], in assay [4], in assay [5] and in [6] was “inactive” in each case. Also, the Potency entry in assay [7], in [15], in [8], in [9], in [16] and in [10] was “inactive” in each case. Moreover, the Potency result in assay [11], in assay [12], in assay [13] and in [14] was “inactive” in each case.

With `CCCN(CCC)CCc1c[nH]c2ccccc12`, the Potency entry in assay [1], in assay [2], in [3], in assay [4], in assay [5] and in assay [6] was “inactive” throughout. Further, the Potency entry in [7], in assay [8], in [9], in [16], in [10] and in assay [11] was “inactive” in each case. In addition, the Potency result in assay [12], in [13] and in assay [14] was “inactive” throughout.

On to `C[C@@H]1C[C@@H]([C@H](O)CC2CC(=O)NC(=O)C2)C(=O)[C@@H](C)C1`, for which the Potency was 0.968 µM (active) in assay [1]; 158 nM (active) and 432 nM (active) in [2]; 1.09 µM (active) in assay [3]; 1.37 µM (active) in assay [4]; 664 nM (active) and 523 nM (active) in [5]; 1.06 µM (active) and 1.18 µM (active) in assay [6]. Further, the Potency was 266 nM (active) and 235 nM (active) in assay [7]; 668 nM (active) and 372 nM (active) in [15]; 84.1 nM (active) and 74.3 nM (active) in assay [17]; 437 nM (active) and 385 nM (active) in [8]; 841 nM (active) and 3.32 µM (active) in assay [9]; 1.87 µM (active) in assay [18]. In addition, the Potency in assay [10] is 4.86 µM (active) and 8.57 µM (active); in assay [11], 0.296 µM (active); in [13], 777 nM (active) and 611 nM (active).

As for `CN1CCC(N(Cc2ccccc2)c2ccccc2)CC1`, the Potency result in [1], in assay [2], in [3], in [4], in assay [5] and in assay [6] was “inactive” in each case. The Potency result in assay [7], in assay [15], in [8], in assay [9], in assay [16] and in [18] was “inactive” in each case. In addition, the Potency entry in assay [11], in assay [12], in [13] and in [14] was “inactive” each time.

In the case of `COc1cc(C[C@@H](C)N)c(OC)cc1C`, the Potency entry in assay [1], in [2], in [3], in assay [4], in [5] and in assay [6] was “inactive” in each case. Besides, the Potency entry in assay [7], in assay [15], in [17], in [16], in [18] and in assay [10] was “inactive” throughout. For the same compound, the Potency entry in [12] and in [14] was “inactive” each time.

In the case of `CC[C@H]1C[C@H]2[C@@H]3CCC4=CC(=O)CC[C@@H]4[C@H]3CC[C@]2(C)[C@H]1O`, the Potency entry in assay [1], in assay [2], in assay [3], in assay [4], in assay [5] and in [6] was “inactive” each time. Further, the Potency result in [7], in [15], in assay [8], in assay [9], in assay [16] and in assay [18] was “inactive” throughout. The Potency entry in [11], in assay [12] and in [14] was “inactive” throughout.

Consider `CCOC(C(=O)OCCN(C)C)(c1ccccc1)c1ccccc1`, for which the Potency result in assay [1], in [2], in [3], in assay [4], in assay [5] and in assay [6] was “inactive” each time. For the same compound, the Potency result in assay [7], in [15], in assay [8], in assay [9], in assay [16] and in assay [18] was “inactive” in each case. Moreover, the Potency result in assay [10], in assay [11], in [12] and in assay [14] was “inactive” throughout.

`C[C@@H]1CC[C@H]2[C@@H](C)C(=O)O[C@@H]3O[C@@]4(C)CC[C@@H]1[C@]32OO4`: the Potency entry in assay [1], in [2], in assay [3], in [4], in assay [5] and in assay [6] was “inactive” each time. Moreover, the Potency entry in assay [7], in [15], in [8], in assay [9], in [16] and in [10] was “inactive” each time. The Potency result in assay [12] and in [14] was “inactive” throughout.

Consider `C=CC[C@]1(O)CC[C@H]2[C@@H]3CCC4=CC(=O)CCC4=C3C=C[C@@]21C`, for which the Potency entry in assay [1], in [2], in assay [3], in assay [4], in assay [5] and in [6] was “inactive” in each case. In addition, the Potency entry in assay [7], in assay [15], in assay [9], in [16], in [18] and in assay [10] was “inactive” each time. Besides, the Potency entry in assay [12] and in [14] was “inactive” each time.
